# NR1D1 modulator = modulates human Rev-erb alpha binding to DNA | P20393 | Rev-erbα–FITC-DNA binding, fluorescence polarization, 90 min | activity, % at 10 µM | 370,000 compounds, 0.79% hits | AID 1259318;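 active = activity above about 14%, limit read from the data; passing the limit was not always enough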;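 note: 0% = DMSO wells with 35 nM protein and 100% = DMSO wells with 750 nM protein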
# PP5 primary = inhibitors of human protein phosphatase 5 (PP5) | AID 1987 | 320,000 compounds, 0.18% hits | purified PP5c, OMFP substrate fluorescence | inhibition, % at 6.7 µM | P53041;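 active = inhibition above the campaign's mean inhibition across all tested compounds plus 3 SD, cut at about 9.5% in these data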;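 note: 0% = DMSO only and 100% = 100 µM cantharidin control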
# proKLK7 act = activators of human kallikrein-7 zymogen | P49862 | purified proKLK7, EDANS-DABCYL substrate fluorescence; 100% is mature enzyme control, 0% vehicle | activation, % at 7 µM | 370,000 compounds, 0.9% hits | AID 652039;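 active = activation above the mean of all tested compounds plus 3 SD, computed per campaign excluding outliers beyond control limits, cut at about 13% in these data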
# Target sequence (P49862 whole entry, looked up): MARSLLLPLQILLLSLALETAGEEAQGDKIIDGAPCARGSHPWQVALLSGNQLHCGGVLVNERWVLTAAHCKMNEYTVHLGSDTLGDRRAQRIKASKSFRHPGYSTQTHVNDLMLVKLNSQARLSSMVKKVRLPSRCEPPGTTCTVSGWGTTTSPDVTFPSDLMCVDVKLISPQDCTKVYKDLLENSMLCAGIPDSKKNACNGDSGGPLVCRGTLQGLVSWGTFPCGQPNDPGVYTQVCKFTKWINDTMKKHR
# PG9 Ab binder = PG9 antibody binding by small molecule | inhibition, % at 6.7 µM | 360,000 compounds, 0.43% hits | TR-FRET gp120-PG9 antibody binding; in the data active = inhibition above about 8.5%
# JMJD2C inh = blocks human GASC-1 demethylase activity | Q9H3R0 | GST-JMJD2C(1-420) H3K9me3 demethylation, DELFIA europium | inhibition, % at 2.35 µM | 330,000 compounds, 0.069% hits | AID 2099;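 active = more than half of a compound's replicate wells show inhibition beyond 50%, single wells judged on their own value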;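 note: signal counts dimethyl H3K9 product captured on neutravidin plate; 0% = median of DMSO wells and 100% = 0.3 times that DMSO median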
# Target sequence (Q9H3R0 1-420 limits assumed): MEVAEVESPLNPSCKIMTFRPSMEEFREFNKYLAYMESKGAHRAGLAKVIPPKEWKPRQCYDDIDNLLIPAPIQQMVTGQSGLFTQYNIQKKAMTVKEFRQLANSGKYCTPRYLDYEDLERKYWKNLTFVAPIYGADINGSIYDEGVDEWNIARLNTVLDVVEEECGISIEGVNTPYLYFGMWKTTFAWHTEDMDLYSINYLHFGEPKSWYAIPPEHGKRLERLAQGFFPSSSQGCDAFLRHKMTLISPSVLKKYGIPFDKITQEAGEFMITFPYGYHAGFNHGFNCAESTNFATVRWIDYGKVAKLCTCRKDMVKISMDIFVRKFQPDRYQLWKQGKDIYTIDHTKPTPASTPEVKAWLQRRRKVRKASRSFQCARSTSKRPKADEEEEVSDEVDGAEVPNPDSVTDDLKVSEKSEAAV
# PP1 counter = blocks human PP1-alpha phosphatase, a PP5 counter-screen. P62136. purified PP1alpha, OMFP fluorescence. inhibition, % at 6.7 µM. 320,000 compounds, 0.9% hits. AID 2235;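 active = inhibition above the mean inhibition of all tested compounds plus 3 SD, computed separately for each screening campaign, cut at about 15% in these data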
# PG9 binder conf = PG9 antibody binding, confirmed. inhibition, % at 6.7 µM. shares compounds with PG9 Ab binder. 1,500 compounds, 90% hits. TR-FRET PG9 antibody binding, biochemical; in the data active = inhibition above about 9%
# PGV04 counter = binds control antibody PGV04 in PG9 binder counter-screen; inhibition, % at 6.7 µM; shares compounds with PG9 Ab binder; 1,500 compounds, 95% hits; TR-FRET PGV04 antibody-gp120 binding, biochemical; in the data active = inhibition above about 9.5%
# PG9 bind DR = small molecules binding HIV-1 gp120 antibody PG9; shares compounds with PG9 Ab binder; TR-FRET PG9 antibody-gp120 binding inhibition; IC50, µM; 95 tested, under 10 active; AID 651848; in the data active = IC50 below about 10 µM
# PGV04 binding DR = counter-screen for PG9 binders: binding to control antibody PGV04 | shares compounds with PG9 Ab binder | TR-FRET binding to control antibody PGV04 | IC50, µM | 95 compounds, 20% hits | AID 651937
# PG126 DR counter = PG126 binding, dose response counter-screen; AID 651939; IC50, µM; shares compounds with PG9 Ab binder; 95 compounds, 20% hits; TR-FRET binding to antibody PG126, counterscreen
# KLK7 act conf = confirmation of human kallikrein-7 zymogen activators; shares compounds with proKLK7 act; purified proKLK7, EDANS-DABCYL substrate fluorescence; scaled: vehicle 0, mature enzyme 100; activation, % at 7 µM; 3,200 compounds, 68% hits;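 active = activation, as change over the incubation, above the mean of all tested compounds plus 3 SD, cut at about 13% in these data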
# EDANS interfere = fluorescence interference counter-screen for KLK7 activators; shares compounds with proKLK7 act; EDANS-DABCYL substrate fluorescence interference, no enzyme, 4 h; solvent 0%, active enzyme control 100%; activation, % at 7 µM; 3,200 compounds, 80% hits;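 active = activation above the all-compound mean plus 3 SD, ignoring values outside control-based bounds, cut at about 4.8% in these data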;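 note: value is the 4 h activation minus the activation read at time zero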
# NR1D1 mod conf = Rev-erb alpha (human) modulation, hit confirmation | activation, % at 25 µM | Rev-erb alpha FITC-DNA binding, fluorescence polarization, 90 min | shares compounds with NR1D1 modulator | 3,000 compounds, 61% hits | AID 1259319;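 active = activation at or above a set limit, or at least 3 SD above the negative control mean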;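 note: 0% = 35 nM protein with DMSO and 100% = 750 nM protein high control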
# RORg counter = affects RORgamma DNA binding in a Rev-erb alpha counter-screen; purified RORgamma protein-FITC-DNA binding, fluorescence polarization; shares compounds with NR1D1 modulator; IC50, µM; AID 1259320; 910 compounds, 8% hits;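 active = Compounds whose fitted half-maximal concentration for disrupting protein-DNA binding is below 10 micromolar; the record names Rev-erb in its text, so the target is in doubt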
# An asterisk follows results filed as active; i = inactive; · = no result given. Most compounds without a hit are left out; they make up all but 2.8% or so of the library. Cut-off read from the data, not from the text of the source, unless noted: active = IC50 below about 9 µM; inactive = the rest.
SMILES,NR1D1 modulator,PP5 primary,proKLK7 act,PG9 Ab binder,JMJD2C inh,PP1 counter,PG9 binder conf,PGV04 counter,NR1D1 mod conf,others
O=C(CNC(=O)c1sc2ccccc2c1Cl)Nc1ccccc1F,44*,0,0,12*,-1,-1,17*,32*,10,
COc1cc(C(=O)NCc2ccc(-c3nc4ccccc4s3)cc2)cc(OC)c1OC,38*,1,1,10*,-5,2,19*,29*,32*,RORg counter=i
O=C(Cn1nnc(-c2ccccc2NC(=O)c2ccccc2F)n1)NC1CCCC1,23*,2,0,12*,-7,-4,40*,43*,27*,
CCOC(=O)N1CCN(CC(O)COc2ccc(OC)cc2C(C)(C)C)CC1 (centres undefined),1,-2,0,0,7,-1,·,·,·,
Cc1ccc2nc(-c3cc(-c4ccccc4)no3)cn2c1,37*,-3,-2,23*,3,2,29*,28*,19*,PG9 bind DR=>67;PGV04 binding DR=i;PG126 DR counter=>67
O=c1ccc(-c2ccc(S(=O)(=O)N3CCN(c4ccccc4)CC3)o2)n[nH]1,120*,1,0,25*,3,-2,43*,48*,62*,RORg counter=>40
Cc1ccc(OCCn2c(NC(=O)c3ccco3)nc3ccccc32)cc1,30*,0,0,19*,0,-1,17*,25*,13,
Cc1ccccc1NC(=O)OC1CC2CC1[C@H]1CCCCN1[C@H]2Cc1ccccc1 (some centres undefined),3,·,-1,·,·,·,·,·,·,
COc1ccc2c(COC(=O)c3n[nH]c4ccccc34)cc(=O)oc2c1,59*,5,0,62*,0,5,53*,57*,34*,RORg counter=>40
COc1ccc(-c2cc(-c3ccc(Br)cc3)nc3ncnn23)cc1OC,25*,2,5,13*,4,-1,12*,20*,8,
COc1ccc2c(COC(=O)CCS(=O)(=O)c3ccccc3)cc(=O)oc2c1,·,2,·,·,-6,-3,·,·,·,
COc1cccc(C(=O)Nc2nnc(-c3ccc(OC)cc3OC)s2)c1,32*,2,0,31*,-1,-2,31*,41*,15,
Cc1ccc(NC2=C(N3CCCCC3)C(=O)c3ccccc3C2=O)cc1,5,9,0,1,-1,5,·,·,·,
CCSc1nnc(NC(=O)c2cc3c(s2)CCCC3)s1,33*,0,0,12*,-1,0,23*,18*,38*,PG9 bind DR=>67;PGV04 binding DR=i;PG126 DR counter=i;RORg counter=>40
Cc1sc2ncnc(SCC(=O)NC(=O)c3cccn3C)c2c1C,39*,-1,0,53*,1,7,55*,66*,25*,
COc1ccc(C(=O)COC(=O)c2cc(=O)[nH]c3ccccc23)c(OC)c1,77*,1,-2,46*,-17,-3,50*,78*,37*,RORg counter=>40
Nc1nc2c(ncn2[C@@H]2O[C@H](C(=O)N[C@@H](Cc3ccccc3)C(=O)NCc3ccc4c(c3)OCO4)[C@@H](O)[C@H]2O)c(=O)[nH]1,10,·,0,-1,·,·,·,·,·,
Cc1ccc(CN2C(=O)c3ccccc3NC2c2ccccn2)cc1 (centres undefined),1,4,4,3,7,1,·,·,·,
Cc1ccc(NC(=O)CSc2nnc(-c3cc(-c4ccc(Cl)cc4)n[nH]3)n2N)cc1,5,·,0,·,·,·,·,·,·,
CCC(=O)OCCCN1CCC2(CCCCC2)C1=O,-2,·,·,·,·,·,·,·,·,
COc1cccc(C(=O)Nc2nnc(-c3ccccc3)s2)c1,13,·,1,5,1,·,·,·,·,
O=C(COc1ccccc1)Nc1nc2cc3c(cc2s1)OCO3,41*,3,0,21*,-13,8,33*,46*,15,
O=S1(=O)c2c(cccc2N2CC[C@H](O)C2)O[C@H]2CCN1C2,-4,·,0,·,·,·,·,·,·,
FC(F)(F)Oc1cccc(Cn2ccc3ccc(-c4ccc5ccn(Cc6ccccc6)c5c4)cc32)c1,-1,·,-2,·,·,·,·,·,·,
CCCCN1CC[C@H](C)Oc2cc(Br)ccc2S1(=O)=O,3,·,0,·,·,·,·,·,·,
SMILES,NR1D1 modulator,PP5 primary,proKLK7 act,PG9 Ab binder,JMJD2C inh,PP1 counter,PG9 binder conf,PGV04 counter,NR1D1 mod conf,others
O=C(Nc1nnc(SCc2ccccc2)s1)c1cc2c(s1)CCCC2,52*,2,0,9.7*,-6,0,21*,17*,34*,PG9 bind DR=i;PGV04 binding DR=i;PG126 DR counter=i;RORg counter=i
O=C1c2cccc3cccc(c23)C(=O)N1OS(=O)(=O)c1ccccc1,59*,0,26*,28*,1,2,28*,62*,10,KLK7 act conf=-179;EDANS interfere=-10
COc1cc2cc(C(=O)N(C)Cc3ccccc3)[nH]c2cc1OC,31*,·,0,16*,2,·,15*,22*,12,
CC(C)CCNC(=O)c1cc2c(=O)[nH]c3ccccc3c2s1,30*,1,0,10.0*,2,2,17*,21*,22*,
CCN(CC)C(=O)CSc1nc(N)c(C#N)c(-c2cccs2)c1C#N,33*,4,-5,44*,14,-1,18*,30*,33*,RORg counter=>40
Cc1n[nH]c(C)c1S(=O)(=O)NCCc1cccc(F)c1,-2,·,0,·,·,·,·,·,·,

# Screening results (PubChem BioAssay)
